High-throughput results (PubChem)
ATXN viability – viability counter-screen for ATXN expression inhibitors; S2 cells (HEK-293 line with an ATXN2-luciferase reporter) viability, CellTiter-Fluor protease fluorescence, 24 h; Potency, µM (highest dose often 56.7 µM), most hits filed as cytotoxic; hit rate 0.49% among 400,000; note: potency is the fitted concentration of half-maximal effect; nearly all actives have a fitted effect of over 40% in size
SW480 rerep – induces DNA re-replication in SW480 colon adenocarcinoma cells; SW480 DNA re-replication, Hoechst DNA content imaging, 48 h; Potency, µM (series often up to 46.1 µM), without a hit: at the highest dose re-replication activation, actives largely listed as activators; hit rate 1.8% among 340,000; AID 624297; note: potency is the fitted concentration of half-maximal effect; % of control where 0% means no effect; nearly all actives have a fitted effect of over 55% in size
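Quantitative HTS format with DMSO vehicle controls; 48 hr drug incubation at 37 C, then 40 min Hoechst staining and scanning imager measurement at 405 nm excitation.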
MCF10A rerep – inducers of DNA re-replication in MCF 10A breast cells; MCF 10A DNA re-replication, Hoechst nuclear intensity, 48 h; hit rate 2.9% among 350,000; Potency, µM (highest dose often 46.1 µM), without a hit: at the top dose activity, positive = re-replication, hits mostly activators; AID 624296; note: potency is the fitted concentration of half-maximal effect; % of control where 0% means no effect; nearly all actives have a fitted effect of over 50% in size
IL1B secr inh – blocks inflammasome-driven IL-1 beta release. THP-1 LPS/ATP IL-1B secretion, AlphaLISA, 16 h; hits give low values. activity change, % at 57.5 µM. hit rate 4.7% among 360,000. AID 743279; in the data active = activity change below about -50%; inconclusive = mostly about -30% to -49%; note: % is set by controls: 0 for no effect and ±100 for the full control effect
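THP-1 cells pretreated 1 hr with compounds (up to 57.5 uM final), then stimulated with LPS (250 ng/mL final) plus ATP (1.25 mM final); secreted IL-1B measured by AlphaLISA after 16 hr, decreased signal indicating inhibition.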
ATXN2 expr inh – inhibitors of ATXN2 expression. HEK-293 ATXN2-luciferase reporter, luminescence, 24 h. Potency, µM (doses to about 57 µM), for the others: at the highest dose activity change, negative = inhibition, hits mostly inhibitors. hit rate 0.72% among 360,000. AID 1745845; note: potency is the fitted concentration of half-maximal effect; % is set by controls: 0 for no effect and ±100 for the full control effect; nearly all actives have a fitted effect of over 55% in size
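ATXN2-luciferase reporter cells (luciferase flanked by upstream and downstream ATXN2 gene portions) were treated 24 h at 37 °C with compounds at up to 57 uM. SteadyGlo luminescence gave expression; GF-AFC fluorescence gave viability.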
PINK1 expr mod – changes PINK1 expression. PINK1 immunofluorescence, high-content cytometry, 24 h. Potency, µM (doses to about 76.6 µM), for the others: at the highest dose activation (PINK1 increase), actives largely listed as activators. hit rate 0.2% among 410,000. AID 624263; active = well fitted activation curve with a large enough effect; inconclusive = small, poorly fitted or top-dose-only effect; cell line not stated here; note: potency is the fitted concentration of half-maximal effect; % of control where 0% means no effect; nearly all actives have a fitted effect of over 65% in size
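Cells are seeded, rested 12 hours, then given compound at five concentrations or DMSO for 24 hours. After fixation, blocking and antibody staining, PINK1 amount and mitochondrial localization are scored; CCCP serves as control.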
The depositor's hits bear a star; i = inactive; ? = inconclusive; · = not tested or not shown. Only some compounds are listed: those with a hit (about 7.1% of all), similar ones and a draw of the others. Unless noted, calls come from the whole dose curve; as a rule, active = well fitted curve in the direction sought with a large enough effect; inconclusive = small, poorly fitted or top-dose-only effect, or another doubt; inactive = no such curve, though single readings can be large; an effect the other way counts as inactive or inconclusive.

SMILES | ATXN viability | SW480 rerep | MCF10A rerep | IL1B secr inh | ATXN2 expr inh | PINK1 expr mod
COC(=O)c1c(-c2ccc(F)cc2)csc1NC(=O)C1CCCO1 (centres undefined) | i | ? | ? | -18 | · | 1%
CCC(=O)c1ccc(OCc2ccccc2)c(OC)c1 | i | 4% | -2% | -3 | 74% | 4%
O=C(NCc1ccc(F)cc1)c1c(O)nc2ccccn2c1=O | i | · | · | · | 4% | 1%
CC(C)c1ccc(NC(=O)Nc2cnccn2)cc1 | i | ? | 4.1µM* | 14 | 9% | 8%
COc1ccc(-n2c(SCC(=O)N3CCCCC3)nc3ccccc3c2=O)cc1 | ? | 2% | 2% | 7 | -10% | 17%
O=C(Nc1cccc(Cl)c1)Nc1cc(S(=O)(=O)N2CCCCC2)ccc1Cl | ? | ? | 6.5µM* | -88* | ? | 14µM*
Cc1cc(C)cc(-n2ncc3c2CCCC3NC(=O)c2cc(C)oc2C)c1 (centres undefined) | ? | 2% | 22% | -29 | -7% | 5%
CN(C)CCC(=O)c1cccc(Br)c1 | ? | ? | 18µM* | -17 | · | 4%
COc1ccccc1-c1ccnc(-n2ncc(C(=O)N(C)C(C)c3ccon3)c2C2CC2)n1 (centres undefined) | i | · | · | · | · | 0%
